According to PubChem BioAssay:
For some assays here: Measured potencies and affinities stand elsewhere. The source made the active and inactive calls. Unless noted, no rule for the calls is given here.

Legend:
[1] = antimalarial activity against Dd2 strain (AID 2302;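 active = growth inhibition above 50% at the single 2 µM test dose, taken to imply half-maximal potency below 2 µM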;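 also: 0% = DMSO untreated growth and 100% = chloroquine plus artemisinin killed control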); details: P. falciparum Dd2 in RBCs, LDH growth readout, 72 h; at 2 µM; active compounds read high
[2] = human hepatoma cell viability loss – ATP luminescence, cytotoxicity control for P. falciparum antimalarial project, primary screen (AID 2303;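 active = inhibition above 50%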;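 also: 0% = DMSO wells and 100% = digitonin-killed cells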); details: HepG2 viability, 24-48 h, at 10 µM, active compounds read high
[3] = molecular target: L-lactate dehydrogenase (Plasmodium falciparum (isolate CDC / Honduras)) (UniProt Q27743); assay: PfLDH activity inhibition – cell lysate, 3D7 strain, counter-screen for P. falciparum growth inhibition project (AID 2304);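 also: 0% = vehicle and 100% = reference inhibitor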; details: P. falciparum 3D7 crude extract, LDH APAD/NBT absorbance; at 2 µM; active compounds read high
L-lactate dehydrogenase (Plasmodium falciparum (isolate CDC / Honduras)), sequence (Q27743 whole entry, looked up): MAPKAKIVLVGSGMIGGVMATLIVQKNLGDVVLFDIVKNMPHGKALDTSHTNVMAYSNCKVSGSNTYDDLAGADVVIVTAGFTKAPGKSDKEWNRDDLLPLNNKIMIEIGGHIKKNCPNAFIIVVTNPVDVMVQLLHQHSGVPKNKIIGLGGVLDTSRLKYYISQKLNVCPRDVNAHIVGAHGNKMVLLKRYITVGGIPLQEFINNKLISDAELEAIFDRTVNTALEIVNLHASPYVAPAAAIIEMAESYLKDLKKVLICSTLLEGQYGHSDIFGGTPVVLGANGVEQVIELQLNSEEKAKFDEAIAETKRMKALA

[4] = inhibition of 3D7 malaria parasite growth – strain 3D7 (AID 2306);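 also: 0% = DMSO wells and 100% = chloroquine plus artemisinin control wells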; details: P. falciparum 3D7 erythrocytic growth, LDH absorbance, 72 h; at 2 µM; active compounds read high
[5] = molecular target: Calcium-dependent protein kinase 1 (Plasmodium falciparum (isolate 3D7)) (UniProt P62344); assay: PfCDPK1 kinase inhibitors, biochemical, TCAMS library (AID 1159585; cut-off not given, nearly all actives have IC50 up to about 0.98 µM;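 also: inhibitors leave more ATP so luminescence rises with inhibition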); details: recombinant PfCDPK1, Kinase-Glo ATP depletion luminescence
Calcium-dependent protein kinase 1 (Plasmodium falciparum (isolate 3D7)), sequence (P62344 whole entry, looked up): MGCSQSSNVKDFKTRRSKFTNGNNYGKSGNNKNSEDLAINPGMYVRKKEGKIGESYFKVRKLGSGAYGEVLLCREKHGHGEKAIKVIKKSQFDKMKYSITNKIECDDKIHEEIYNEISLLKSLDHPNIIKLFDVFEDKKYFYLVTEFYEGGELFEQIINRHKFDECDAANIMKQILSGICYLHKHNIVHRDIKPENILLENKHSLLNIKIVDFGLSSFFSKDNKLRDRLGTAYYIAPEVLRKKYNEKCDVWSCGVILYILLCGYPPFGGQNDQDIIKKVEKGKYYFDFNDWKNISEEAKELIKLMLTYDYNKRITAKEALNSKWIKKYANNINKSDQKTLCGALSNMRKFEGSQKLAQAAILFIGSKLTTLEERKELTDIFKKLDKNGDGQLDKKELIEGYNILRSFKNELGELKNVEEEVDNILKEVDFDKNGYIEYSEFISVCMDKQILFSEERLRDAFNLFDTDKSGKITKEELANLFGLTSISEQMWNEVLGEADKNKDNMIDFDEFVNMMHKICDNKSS

[6] = molecular target: Plasmodium falciparum protein kinase 6 (PK6, PF3D7_1337100) (UniProt Q8IDW1); assay: PfPK6 kinase inhibitors, biochemical, TCAMS library (AID 1159586); details: recombinant PfPK6, Kinase-Glo ATP depletion luminescence
Plasmodium falciparum protein kinase 6 (PK6, PF3D7_1337100), sequence (Q8IDW1 1-305): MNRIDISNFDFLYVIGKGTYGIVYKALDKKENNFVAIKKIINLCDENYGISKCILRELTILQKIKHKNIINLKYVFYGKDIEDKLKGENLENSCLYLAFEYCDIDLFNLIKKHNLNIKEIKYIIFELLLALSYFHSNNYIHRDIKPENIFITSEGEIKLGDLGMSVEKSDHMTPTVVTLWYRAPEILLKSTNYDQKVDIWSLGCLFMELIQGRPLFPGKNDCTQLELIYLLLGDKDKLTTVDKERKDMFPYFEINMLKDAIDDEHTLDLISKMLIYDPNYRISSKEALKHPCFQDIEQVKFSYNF

[7] = molecular target: Protein kinase 7 (PK7), Plasmodium falciparum 3D7 (PF3D7_0213400) (UniProt Q7YTF7); assay: inhibition of Plasmodium PK7 catalytic activity – biochemical, TCAMS antimalarial set, Kinase-Glo luminescence (AID 1159587); details: recombinant PfPK7, Kinase-Glo ATP depletion luminescence
Protein kinase 7 (PK7), Plasmodium falciparum 3D7 (PF3D7_0213400), sequence (Q7YTF7 1-343): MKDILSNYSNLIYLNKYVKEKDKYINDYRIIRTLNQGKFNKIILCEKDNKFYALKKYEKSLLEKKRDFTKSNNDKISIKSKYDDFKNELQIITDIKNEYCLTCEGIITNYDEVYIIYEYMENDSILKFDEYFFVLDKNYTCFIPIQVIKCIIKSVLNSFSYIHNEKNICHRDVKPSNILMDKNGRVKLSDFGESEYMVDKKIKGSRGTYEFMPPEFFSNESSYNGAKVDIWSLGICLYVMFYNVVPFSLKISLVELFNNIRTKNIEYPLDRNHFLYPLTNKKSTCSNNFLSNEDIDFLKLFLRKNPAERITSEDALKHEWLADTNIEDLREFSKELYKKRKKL

[8] = molecular target: Calcium-dependent protein kinase 4 (Plasmodium falciparum (isolate 3D7)) (UniProt Q8IBS5); assay: PfCDPK4 kinase inhibitors, biochemical, TCAMS library (AID 1159588; cut-off not given, nearly all actives have IC50 up to about 0.91 µM); details: recombinant PfCDPK4, Kinase-Glo ATP depletion luminescence
Calcium-dependent protein kinase 4 (Plasmodium falciparum (isolate 3D7)), sequence (Q8IBS5 whole entry, looked up): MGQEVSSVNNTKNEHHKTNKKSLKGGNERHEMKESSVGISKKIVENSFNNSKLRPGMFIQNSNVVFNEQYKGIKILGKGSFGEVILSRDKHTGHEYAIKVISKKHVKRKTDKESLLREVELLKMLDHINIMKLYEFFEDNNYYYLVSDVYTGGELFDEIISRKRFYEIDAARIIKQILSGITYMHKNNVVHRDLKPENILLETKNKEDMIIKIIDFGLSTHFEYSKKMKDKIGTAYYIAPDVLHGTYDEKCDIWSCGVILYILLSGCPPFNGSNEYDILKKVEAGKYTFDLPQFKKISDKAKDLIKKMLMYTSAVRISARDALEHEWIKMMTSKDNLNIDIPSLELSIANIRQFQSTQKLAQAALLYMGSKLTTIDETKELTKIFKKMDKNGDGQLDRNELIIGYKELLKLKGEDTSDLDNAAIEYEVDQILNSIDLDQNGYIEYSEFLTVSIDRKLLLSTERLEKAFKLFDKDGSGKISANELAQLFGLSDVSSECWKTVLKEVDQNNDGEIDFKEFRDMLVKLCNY

N[C@@H](Cc1cc(I)c(Oc2ccc(O)c(Cl)c2)c(I)c1)C(=O)O
active: growth inhibition [4] 96%
inactive: growth inhibition [1] -3% | inhibition [2] -4% | inhibition [3] -2% | outcome [5] | outcome [6] | outcome [7] | outcome [8]

Cc1ccccc1-c1nc2c(CN3CCC(O)(c4ccccc4)CC3)c(O)ccc2[nH]1
active: growth inhibition [1] 61% | growth inhibition [4] 92%
inactive: inhibition [2] 27% | inhibition [3] 4% | outcome [5] | outcome [6] | outcome [7] | outcome [8]

O=S(=O)(NC1CCN(c2ccnc3cc(Cl)ccc23)C1)c1cccc(F)c1 (stereo not given)
active: growth inhibition [1] 88% | growth inhibition [4] 98%
inactive: inhibition [2] 19% | inhibition [3] 5% | outcome [5] | outcome [6] | outcome [7] | outcome [8]

Cc1[nH]nc2ccc(-c3cc(OC[C@@H](N)Cc4ccccc4)cnc3-c3ccccc3OCc3cccc(F)c3)cc12
active: growth inhibition [1] 91% | inhibition [2] 55% | growth inhibition [4] 91%
inactive: inhibition [3] -2% | outcome [5] | outcome [6] | outcome [7] | outcome [8]

O=C(Nc1ccc(OC2CCN(Cc3ccc(F)cc3)CC2)c(Cl)c1)c1ccccc1
active: growth inhibition [1] 89% | growth inhibition [4] 90%
inactive: inhibition [2] 16% | inhibition [3] -4% | outcome [5] | outcome [6] | outcome [7] | outcome [8]

CCCCCCNC(=O)C1Cc2c([nH]c3ccc(Br)cc23)C2(CCN(CCc3ccccc3)CC2)N1 (stereo not given)
active: growth inhibition [1] 94% | growth inhibition [4] 100%
inactive: inhibition [2] 36% | inhibition [3] 0% | outcome [5] | outcome [6] | outcome [7] | outcome [8]

Fc1cccc(COc2ccc(-n3ccc4c(NCCCn5ccnc5)ncnc43)cc2Cl)n1
inactive: growth inhibition [1] 29% | inhibition [2] 14% | inhibition [3] -2% | outcome [5] | outcome [6] | outcome [7] | outcome [8]
active: growth inhibition [4] 87%

Cc1cc2c(cc1C(F)(F)F)N(C(=O)Nc1cc(C(=O)NC3CCN(Cc4ccccc4)C3)cc(C(F)(F)F)c1)CC2 (stereo not given)
inactive: inhibition [2] 22% | inhibition [3] 0% | outcome [5] | outcome [6] | outcome [7] | outcome [8]
active: growth inhibition [1] 97% | growth inhibition [4] 101%

CCCCc1ccc(C(=O)Nc2ccc3nc(N4CCN(CC)CC4)cc(C)c3c2)cc1
active: growth inhibition [4] 91%
inactive: growth inhibition [1] 13% | inhibition [2] 32% | inhibition [3] 4% | outcome [5] | outcome [6] | outcome [7] | outcome [8]

Cc1cc(NC2CCCC2)nc(Nc2ccccc2)n1
active: growth inhibition [1] 75% | growth inhibition [4] 100%
inactive: inhibition [2] 26% | inhibition [3] 0% | outcome [5] | outcome [6] | outcome [7] | outcome [8]

CCc1ccc(C2CCN(CCCCNC(=O)c3ccc(NC(=O)c4ccc(Cl)cc4)cc3)CC2)c(OC(C)=O)c1
inactive: inhibition [2] 48% | inhibition [3] 0% | outcome [5] | outcome [6] | outcome [7] | outcome [8]
active: growth inhibition [1] 100% | growth inhibition [4] 91%

Fc1cccc(COc2ccc(Nc3ncnc4ccc(-c5nnc(C(F)(F)F)o5)cc34)cc2Cl)c1
inactive: inhibition [2] 14% | inhibition [3] 5% | outcome [5] | outcome [6] | outcome [7] | outcome [8]
active: growth inhibition [1] 77% | growth inhibition [4] 101%

CC(C)(C)c1ccc(OC(=O)c2ccc(NC(=O)N[C@@H](Cc3ccc(O)cc3)C(=O)NC3CCN(Cc4ccc(O)cc4)C3)cc2)cc1 (stereo not given in full)
inactive: inhibition [2] 0% | inhibition [3] -3% | outcome [5] | outcome [6] | outcome [7] | outcome [8]
active: growth inhibition [1] 67% | growth inhibition [4] 92%

CN1CCC(NCc2ccc(-c3ccc(C(F)(F)F)cc3)cc2)CC1
inactive: inhibition [3] 5% | outcome [5] | outcome [6] | outcome [7] | outcome [8]
active: growth inhibition [1] 71% | inhibition [2] 54% | growth inhibition [4] 99%

CCOc1c(N2CCN(CCCCNC(=O)c3ccc(NC(=O)c4ccc(Cl)cc4)cc3)CC2)ccc2ccccc12
active: growth inhibition [4] 100%
inactive: growth inhibition [1] 45% | inhibition [2] 18% | inhibition [3] 0% | outcome [5] | outcome [6] | outcome [7] | outcome [8]

Cc1cccc2[nH]c(-c3cccc(-c4cccc(CN5CCN(c6ccncc6)CC5)c4)c3)nc12
inactive: inhibition [2] 47% | inhibition [3] -5% | outcome [5] | outcome [6] | outcome [7] | outcome [8]
active: growth inhibition [1] 96% | growth inhibition [4] 102%

CC(=O)NC1=NC(C)(C)N(OCc2ccc(Cl)c(Cl)c2)C(NC(C)=O)=N1
inactive: inhibition [3] -5% | outcome [5] | outcome [6] | outcome [7] | outcome [8]
active: growth inhibition [1] 97% | inhibition [2] 68% | growth inhibition [4] 94%

CC[C@H]1CN(Cc2cccc(O)c2)CC[C@H]1CCCc1ccnc2ccc(O)cc12
inactive: inhibition [2] 14% | inhibition [3] 4% | outcome [5] | outcome [6] | outcome [7] | outcome [8]
active: growth inhibition [1] 98% | growth inhibition [4] 103%

Cc1nc(-c2ccc(-c3ccc(NC(=O)c4coc5ccc(N6C[C@@H](C)N(C)[C@@H](C)C6)cc45)cc3)c(C)c2)no1
inactive: growth inhibition [1] 46% | inhibition [2] 21% | inhibition [3] 1% | outcome [5] | outcome [6] | outcome [7] | outcome [8]
active: growth inhibition [4] 96%

CC(O)C1CCCCN1C(=O)c1cccc(-c2cccc(-c3nc4ccc(C(F)(F)F)cc4[nH]3)c2)c1 (stereo not given)
inactive: inhibition [2] 32% | inhibition [3] -5% | outcome [5] | outcome [6] | outcome [7] | outcome [8]
active: growth inhibition [1] 100% | growth inhibition [4] 100%

O=C(Nc1nc2cc(S(=O)(=O)NCc3ccc(Cl)c(Cl)c3)ccc2n1CCCn1ccnc1)c1ccc(Cl)cc1
active: growth inhibition [4] 101%
inactive: growth inhibition [1] 44% | inhibition [2] -12% | inhibition [3] 4% | outcome [5] | outcome [6] | outcome [7] | outcome [8]

CO/C(=C\C=C\c1cc2cc(Cl)c(Cl)cc2[nH]1)C(=O)NCCCN1CCN(c2cccc(O)c2)CC1
inactive: inhibition [2] 46% | inhibition [3] -2% | outcome [5] | outcome [6] | outcome [7] | outcome [8]
active: growth inhibition [1] 100% | growth inhibition [4] 91%

CC(C)Cc1c(O)nc(SCCN2CCOCC2)[nH]c1=O
inactive: growth inhibition [1] -5% | inhibition [2] 19% | inhibition [3] 1% | outcome [5] | outcome [6] | outcome [7] | outcome [8]
active: growth inhibition [4] 88%

Cc1cc(N[C@@H](CC(C)C)C(=O)NCCOc2ccccc2)nc(Nc2ccccc2)n1
active: growth inhibition [4] 93%
inactive: growth inhibition [1] 9% | inhibition [2] 9% | inhibition [3] -2% | outcome [5] | outcome [6] | outcome [7] | outcome [8]

CCOC(=O)NC1=NC(C)(C)N(OCc2ccc(Cl)c(Cl)c2)C(NC(=O)OCC)=N1
inactive: growth inhibition [1] 4% | inhibition [3] 2% | outcome [5] | outcome [6] | outcome [7] | outcome [8]
active: inhibition [2] 65% | growth inhibition [4] 98%

COc1cc(Cc2cnc(N)nc2N)cc(OCCCCC2SC(=O)NC2=O)c1OC (stereo not given)
active: growth inhibition [4] 94%
inactive: growth inhibition [1] 0% | inhibition [2] -9% | inhibition [3] 7% | outcome [5] | outcome [6] | outcome [7] | outcome [8]

O=C(/C=C/c1ccc(Cl)c(Cl)c1)N1CCN(C(=O)Nc2ccc(F)c(Cl)c2)CC1
active: growth inhibition [1] 87% | growth inhibition [4] 97%
inactive: inhibition [2] 19% | inhibition [3] -6% | outcome [5] | outcome [6] | outcome [7] | outcome [8]

O=C(N1CCN(c2cccc(C(F)(F)F)c2)CC1)C(Cl)(Cl)Cl
inactive: growth inhibition [1] 35% | inhibition [2] -8% | inhibition [3] 2% | outcome [5] | outcome [6] | outcome [7] | outcome [8]
active: growth inhibition [4] 89%

CC(=O)c1c(Cc2ccccc2Cl)c[nH]c1C
active: growth inhibition [1] 53% | growth inhibition [4] 95%
inactive: inhibition [2] -2% | inhibition [3] 0% | outcome [5] | outcome [6] | outcome [7] | outcome [8]

COc1ccc(Cl)cc1-c1nc(C(=O)NCCN2CCCCC2)c(C)s1
inactive: growth inhibition [1] 10% | inhibition [2] 16% | inhibition [3] -7% | outcome [5] | outcome [6] | outcome [7] | outcome [8]
active: growth inhibition [4] 97%

NC(=O)c1cccc(Nc2nccc(Nc3ccc4[nH]c(-c5ccccc5)cc4c3)n2)c1
inactive: inhibition [2] 28% | inhibition [3] -2% | outcome [5] | outcome [6] | outcome [7] | outcome [8]
active: growth inhibition [1] 98% | growth inhibition [4] 101%

C=C[C@H]1CN(CCCCCCC)CC[C@H]1CC(O)Cc1ccnc2cc(O)c(OC)cc12 (stereo not given in full)
active: growth inhibition [1] 59% | growth inhibition [4] 95%
inactive: inhibition [2] 7% | inhibition [3] 1% | outcome [5] | outcome [6] | outcome [7] | outcome [8]

O=C(Nc1ccsc1)Nc1cccc(-c2cccc(-c3nc4ccc(C(F)(F)F)cc4[nH]3)c2)c1
active: growth inhibition [1] 101% | inhibition [2] 76% | growth inhibition [4] 102%
inactive: inhibition [3] -7% | outcome [5] | outcome [6] | outcome [7] | outcome [8]

Oc1ccc(CCNc2nc(NCc3ccccc3-c3ccc(F)cc3)nc(N3CCNCC3)n2)cc1
active: growth inhibition [4] 92%
inactive: growth inhibition [1] 24% | inhibition [2] 15% | inhibition [3] 0% | outcome [5] | outcome [6] | outcome [7] | outcome [8]

COc1ccc2ncc(F)c([C@@H](O)CN3CCC(NCc4cc5c(cn4)OCS5)CC3)c2c1
inactive: inhibition [2] 16% | inhibition [3] -2% | outcome [5] | outcome [6] | outcome [7] | outcome [8]
active: growth inhibition [1] 98% | growth inhibition [4] 103%

COc1ccc2c(ccc3c2ncc2c(=O)n(-c4ccccc4)[nH]c23)c1
active: growth inhibition [1] 92% | growth inhibition [4] 95%
inactive: inhibition [2] -2% | inhibition [3] 4% | outcome [5] | outcome [6] | outcome [7] | outcome [8]

COc1cc(OC)cc(-c2nnc(Sc3ccc(C#N)c([N+](=O)[O-])c3)n2C)c1
active: growth inhibition [1] 77% | growth inhibition [4] 95%
inactive: inhibition [2] 1% | inhibition [3] 3% | outcome [5] | outcome [6] | outcome [7] | outcome [8]

CNC(=O)C1Cc2c([nH]c3c(C)cccc23)C2(N1)C(=O)Nc1ccc(OC(F)(F)F)cc12 (stereo not given)
inactive: inhibition [2] -7% | inhibition [3] -3% | outcome [5] | outcome [6] | outcome [7] | outcome [8]
active: growth inhibition [1] 50% | growth inhibition [4] 100%

COc1ccc(S(=O)(=O)NCC2CCCN(CCCCCNC(=O)/C=C/c3ccc(Cl)c(Cl)c3)C2)cc1 (stereo not given)
inactive: growth inhibition [1] 1% | inhibition [3] 1% | outcome [5] | outcome [6] | outcome [7] | outcome [8]
active: inhibition [2] 53% | growth inhibition [4] 81%

O=C(Nc1ccc(OC2CCN(Cc3ccsc3)C2)c(Cl)c1)c1ccsc1 (stereo not given)
active: growth inhibition [1] 70% | growth inhibition [4] 85%
inactive: inhibition [2] 4% | inhibition [3] 0% | outcome [5] | outcome [6] | outcome [7] | outcome [8]
